These sequences were tested against CDH2 (assay: pooled miR-30 sensor sort-seq; sequence = guide strand). Details: shRNA.

Going from TTAACGTATACTGTTGCACTTT to TAAGCTGAGCAAAATCACCATT, the sensor-assay potency score (higher = more potent) falls from -0.309 to -0.593.

First: TTTATCTTTAAATTAAGCTGAG
Second: TATTTCTTCAACTTCTGCTGAC
The sensor-assay potency score (higher = more potent) of the first is lower: -0.626 for the first, 0.204 for the second.

First: TTATCTTTAAATTAAGCTGAGC
Second: TTTTGTCTTTTACTTATCGTTT
The sensor-assay potency score (higher = more potent) of the first is higher: -0.63 for the first, -0.959 for the second.

Compared with TTTGCTGCATATATCGATCTGG, TCACATTTGGTGATTCTCGGTC is higher in sensor-assay potency score (higher = more potent): 0.226 for the first, 0.353 for the second.

Going from TTCAACTTCTGCTGACTCCTTC to TTGACCACGGTGACTAACCCGT, the sensor-assay potency score (higher = more potent) falls from 0.711 to -0.441.

Each sequence was assayed against CDK9 in the same assay as above. Details: shRNA.

Compared with TTTCTGTGGATGTAGTAGAGGC, TTAGCAGCCTTCATGTCCCTAT is higher in sensor-assay potency score (higher = more potent): -0.227 for the first, -0.0117 for the second.

Going from TTCTTCAGAGCCACCTTCTGGC to ATCTCTGCCATGATGCACCCAG, the sensor-assay potency score (higher = more potent) falls from 0.0361 to -0.791.

First: TTGAACACCTCCCCGAAGGTGC
Second: TTGACCACATTCTCGTGTTTTA
The sensor-assay potency score (higher = more potent) of the first is lower: -0.836 for the first, -0.499 for the second.

Going from TCAAGTTGACCACATTCTCGTG to TTTTAGAAGCTGAAGGATCTTG, the sensor-assay potency score (higher = more potent) rises from -0.846 to -0.461.

Going from TACTCGAACATGGACGTCAGGT to AAAACATTGCTCAACAGCCCAG, the sensor-assay potency score (higher = more potent) falls from -0.285 to -1.38.

Compared with AACTTGACCAAAACATTGCTCA, TCTCGTATTTGGAAACTTCATC is lower in sensor-assay potency score (higher = more potent): -0.141 for the first, -1.02 for the second.

Compared with TATATACTACCCTTGCAGCGGT, TATACTACCCTTGCAGCGGTTA is higher in sensor-assay potency score (higher = more potent): -0.627 for the first, -0.622 for the second.

Going from TTGTCGATGAGGTCCAGTGCGT to AAGTACTCGAACATGGACGTCA, the sensor-assay potency score (higher = more potent) rises from -0.728 to 0.37.

First: TCGAACACCAGGTATATACTAC
Second: ATTCTCGTGTTTTAGAAGCTGA
The sensor-assay potency score (higher = more potent) of the first is lower: -0.813 for the first, 0.181 for the second.

Compared with TGAAGGATCTTGATCTCCCGCA, TAGAAGCTGAAGGATCTTGATC is lower in sensor-assay potency score (higher = more potent): -0.0916 for the first, -0.488 for the second.

Going from TATTTGGAAACTTCATCACAAA to TTGATCTCCCGCAAGGCTGTAA, the sensor-assay potency score (higher = more potent) rises from -1.19 to -0.379.

Going from TTTTCCATCAGCACCTTCTTCA to TACCAGAGTGTCACCACACGGT, the sensor-assay potency score (higher = more potent) rises from -0.28 to 0.18.

Each sequence was assayed against CDKL2 in the same assay as above. Details: shRNA.

First: TTAGTAACTTGATTTCTCGCAT
Second: TAGATAAAGAAACATTTCTGGC
The sensor-assay potency score (higher = more potent) of the first is higher: 0.346 for the first, -0.719 for the second.

First: TACTTTTAACTGTAGTTCTTGG
Second: TTTCTTTCTTCAACTAAGGAAT
The sensor-assay potency score (higher = more potent) of the first is higher: -0.4 for the first, -1.1 for the second.

Compared with TTTAAATAGTTTATAATCCTTA, TAGTAACTTGATTTCTCGCATT is lower in sensor-assay potency score (higher = more potent): -0.355 for the first, -0.927 for the second.

From the OligoGym collection
